From the supplement of paper PMC10849652 come the findings set out here.

About 7,900 targets were measured; listed, in parts, are those with a hit and a random draw of the rest. About 0.6% of all pairs of compound and target were hits. Values without a mark were called inactive.

UniProt Q6Y7W6, sequence (Q6Y7W6 whole entry, looked up): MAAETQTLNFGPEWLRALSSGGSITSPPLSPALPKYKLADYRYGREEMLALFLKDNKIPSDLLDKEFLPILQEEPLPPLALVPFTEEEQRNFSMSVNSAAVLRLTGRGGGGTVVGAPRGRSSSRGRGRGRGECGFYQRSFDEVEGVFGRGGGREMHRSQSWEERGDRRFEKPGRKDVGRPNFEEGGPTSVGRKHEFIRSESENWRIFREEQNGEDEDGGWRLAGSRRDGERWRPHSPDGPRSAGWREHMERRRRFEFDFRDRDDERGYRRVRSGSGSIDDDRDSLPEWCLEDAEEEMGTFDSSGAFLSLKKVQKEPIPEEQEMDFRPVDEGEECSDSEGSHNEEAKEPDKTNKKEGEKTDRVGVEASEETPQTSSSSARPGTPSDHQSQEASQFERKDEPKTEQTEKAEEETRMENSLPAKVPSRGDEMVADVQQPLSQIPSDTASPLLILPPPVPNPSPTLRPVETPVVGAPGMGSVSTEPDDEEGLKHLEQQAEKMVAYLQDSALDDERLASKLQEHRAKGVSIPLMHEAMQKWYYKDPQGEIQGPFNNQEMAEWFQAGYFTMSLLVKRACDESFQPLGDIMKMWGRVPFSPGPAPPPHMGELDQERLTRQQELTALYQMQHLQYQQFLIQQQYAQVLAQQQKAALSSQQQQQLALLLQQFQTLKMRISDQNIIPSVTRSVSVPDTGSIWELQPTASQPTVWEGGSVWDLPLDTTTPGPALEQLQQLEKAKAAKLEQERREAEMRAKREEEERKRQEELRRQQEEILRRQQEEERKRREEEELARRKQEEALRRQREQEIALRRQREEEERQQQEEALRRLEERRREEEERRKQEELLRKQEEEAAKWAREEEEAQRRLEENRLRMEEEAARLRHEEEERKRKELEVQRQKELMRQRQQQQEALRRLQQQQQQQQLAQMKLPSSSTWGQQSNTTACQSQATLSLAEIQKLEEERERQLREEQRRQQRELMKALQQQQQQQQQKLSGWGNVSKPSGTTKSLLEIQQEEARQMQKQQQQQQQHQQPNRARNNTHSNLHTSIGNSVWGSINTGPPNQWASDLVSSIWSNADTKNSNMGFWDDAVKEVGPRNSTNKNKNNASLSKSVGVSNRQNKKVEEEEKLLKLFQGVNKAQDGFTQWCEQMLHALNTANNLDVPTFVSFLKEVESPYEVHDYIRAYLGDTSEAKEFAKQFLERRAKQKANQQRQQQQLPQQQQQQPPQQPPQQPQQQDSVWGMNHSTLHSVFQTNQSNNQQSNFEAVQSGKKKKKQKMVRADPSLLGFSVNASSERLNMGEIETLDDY
UniProt P01112, sequence (P01112 whole entry, looked up): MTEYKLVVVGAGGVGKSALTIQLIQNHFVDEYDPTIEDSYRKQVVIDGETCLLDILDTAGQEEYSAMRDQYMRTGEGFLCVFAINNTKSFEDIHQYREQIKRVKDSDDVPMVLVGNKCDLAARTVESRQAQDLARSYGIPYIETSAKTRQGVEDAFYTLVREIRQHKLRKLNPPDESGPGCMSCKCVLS
UniProt Q9P2H3, sequence (Q9P2H3 whole entry, looked up): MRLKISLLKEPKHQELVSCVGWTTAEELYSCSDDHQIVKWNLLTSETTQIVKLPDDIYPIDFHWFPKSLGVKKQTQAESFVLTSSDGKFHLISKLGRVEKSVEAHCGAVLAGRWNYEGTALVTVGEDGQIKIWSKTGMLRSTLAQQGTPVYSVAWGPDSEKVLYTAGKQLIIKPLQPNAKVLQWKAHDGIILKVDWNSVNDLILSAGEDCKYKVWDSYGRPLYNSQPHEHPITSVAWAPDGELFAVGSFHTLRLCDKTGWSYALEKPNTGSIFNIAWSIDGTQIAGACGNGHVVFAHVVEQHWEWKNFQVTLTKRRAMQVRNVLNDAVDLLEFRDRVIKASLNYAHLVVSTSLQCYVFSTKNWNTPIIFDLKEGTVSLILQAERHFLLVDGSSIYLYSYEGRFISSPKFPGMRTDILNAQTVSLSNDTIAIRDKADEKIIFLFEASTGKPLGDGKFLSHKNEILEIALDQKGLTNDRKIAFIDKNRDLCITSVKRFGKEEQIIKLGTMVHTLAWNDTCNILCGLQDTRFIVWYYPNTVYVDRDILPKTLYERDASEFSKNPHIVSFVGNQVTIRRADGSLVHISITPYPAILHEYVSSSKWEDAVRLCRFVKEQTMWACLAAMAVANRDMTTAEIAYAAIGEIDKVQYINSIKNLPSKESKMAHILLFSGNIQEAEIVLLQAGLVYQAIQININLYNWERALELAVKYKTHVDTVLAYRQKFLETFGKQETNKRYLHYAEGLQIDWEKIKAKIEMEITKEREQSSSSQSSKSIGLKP
UniProt P69905, sequence (P69905 whole entry, looked up): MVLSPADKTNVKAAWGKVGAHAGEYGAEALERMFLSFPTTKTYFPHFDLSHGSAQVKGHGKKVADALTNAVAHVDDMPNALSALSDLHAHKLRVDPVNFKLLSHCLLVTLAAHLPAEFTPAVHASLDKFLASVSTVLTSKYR
UniProt Q8N2G8, sequence (Q8N2G8 whole entry, looked up): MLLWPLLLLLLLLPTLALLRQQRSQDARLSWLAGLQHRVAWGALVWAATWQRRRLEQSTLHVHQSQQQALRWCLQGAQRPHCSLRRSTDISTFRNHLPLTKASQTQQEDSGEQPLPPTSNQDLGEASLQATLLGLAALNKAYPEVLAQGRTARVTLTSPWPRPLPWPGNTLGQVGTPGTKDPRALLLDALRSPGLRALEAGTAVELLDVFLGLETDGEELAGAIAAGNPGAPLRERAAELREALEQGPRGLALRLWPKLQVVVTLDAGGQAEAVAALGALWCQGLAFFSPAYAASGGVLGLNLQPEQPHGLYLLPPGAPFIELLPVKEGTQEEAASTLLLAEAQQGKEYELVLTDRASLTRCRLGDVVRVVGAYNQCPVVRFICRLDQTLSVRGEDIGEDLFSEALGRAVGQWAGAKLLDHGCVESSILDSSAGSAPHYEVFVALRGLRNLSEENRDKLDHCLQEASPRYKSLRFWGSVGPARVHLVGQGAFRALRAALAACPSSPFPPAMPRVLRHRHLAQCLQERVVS
UniProt P11142, sequence (P11142 whole entry, looked up): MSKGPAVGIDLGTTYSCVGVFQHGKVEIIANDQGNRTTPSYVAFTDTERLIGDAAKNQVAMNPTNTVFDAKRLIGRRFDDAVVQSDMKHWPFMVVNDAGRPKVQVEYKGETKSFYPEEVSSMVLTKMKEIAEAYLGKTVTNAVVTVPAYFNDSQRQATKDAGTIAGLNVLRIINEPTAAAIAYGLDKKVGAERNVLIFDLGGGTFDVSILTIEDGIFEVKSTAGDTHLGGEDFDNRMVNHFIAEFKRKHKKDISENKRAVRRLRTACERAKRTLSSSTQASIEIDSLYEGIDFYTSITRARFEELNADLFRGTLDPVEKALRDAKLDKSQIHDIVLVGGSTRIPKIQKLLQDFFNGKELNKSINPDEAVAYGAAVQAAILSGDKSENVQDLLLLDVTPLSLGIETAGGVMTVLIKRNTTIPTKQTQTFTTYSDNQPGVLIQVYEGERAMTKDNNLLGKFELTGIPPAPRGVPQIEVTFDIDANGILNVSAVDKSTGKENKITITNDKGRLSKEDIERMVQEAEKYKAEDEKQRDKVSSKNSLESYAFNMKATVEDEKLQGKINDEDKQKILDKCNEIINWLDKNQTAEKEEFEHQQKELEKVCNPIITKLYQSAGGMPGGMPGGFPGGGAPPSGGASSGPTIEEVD
UniProt Q49A26, sequence (Q49A26 whole entry, looked up): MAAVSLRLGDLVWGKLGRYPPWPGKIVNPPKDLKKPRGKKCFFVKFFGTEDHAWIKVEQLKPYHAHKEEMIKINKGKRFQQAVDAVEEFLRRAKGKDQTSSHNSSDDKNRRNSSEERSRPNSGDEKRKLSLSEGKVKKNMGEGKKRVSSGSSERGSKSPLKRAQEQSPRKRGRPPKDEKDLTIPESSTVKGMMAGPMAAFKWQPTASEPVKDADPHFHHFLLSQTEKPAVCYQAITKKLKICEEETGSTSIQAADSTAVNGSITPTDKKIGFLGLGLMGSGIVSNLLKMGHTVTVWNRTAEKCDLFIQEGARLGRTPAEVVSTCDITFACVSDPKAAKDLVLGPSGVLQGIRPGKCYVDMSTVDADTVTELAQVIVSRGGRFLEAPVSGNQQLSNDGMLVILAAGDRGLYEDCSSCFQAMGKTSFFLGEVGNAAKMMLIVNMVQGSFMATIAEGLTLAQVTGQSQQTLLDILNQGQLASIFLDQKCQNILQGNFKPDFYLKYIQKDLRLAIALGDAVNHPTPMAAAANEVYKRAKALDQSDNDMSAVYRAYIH
UniProt O76003, sequence (O76003 whole entry, looked up): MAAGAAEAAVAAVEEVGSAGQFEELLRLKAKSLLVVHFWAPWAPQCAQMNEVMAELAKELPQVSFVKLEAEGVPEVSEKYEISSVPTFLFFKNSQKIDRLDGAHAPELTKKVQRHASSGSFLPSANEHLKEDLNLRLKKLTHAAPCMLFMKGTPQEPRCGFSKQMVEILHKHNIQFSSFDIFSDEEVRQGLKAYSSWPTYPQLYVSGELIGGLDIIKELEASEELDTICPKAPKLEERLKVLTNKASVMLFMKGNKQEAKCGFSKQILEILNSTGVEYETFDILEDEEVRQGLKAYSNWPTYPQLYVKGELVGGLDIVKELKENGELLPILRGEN
UniProt Q53FT3, sequence (Q53FT3 whole entry, looked up): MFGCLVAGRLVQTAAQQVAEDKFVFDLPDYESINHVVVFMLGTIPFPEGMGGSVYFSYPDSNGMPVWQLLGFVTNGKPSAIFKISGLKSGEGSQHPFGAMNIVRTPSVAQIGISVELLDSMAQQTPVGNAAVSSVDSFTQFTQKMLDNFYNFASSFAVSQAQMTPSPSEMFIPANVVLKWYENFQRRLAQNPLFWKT
UniProt P30711, sequence (P30711 whole entry, looked up): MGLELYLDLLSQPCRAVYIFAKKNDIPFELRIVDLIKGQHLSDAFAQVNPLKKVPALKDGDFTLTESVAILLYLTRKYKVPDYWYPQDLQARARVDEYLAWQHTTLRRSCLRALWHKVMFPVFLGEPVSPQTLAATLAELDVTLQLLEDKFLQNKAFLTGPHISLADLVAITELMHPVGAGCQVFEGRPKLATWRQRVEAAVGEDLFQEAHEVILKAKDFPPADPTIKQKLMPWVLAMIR

Compound in one assay: Cc1nc(Nc2n[nH]c3c2CN(C(=O)N[C@H](CN(C)C)c2ccccc2)C3(C)C)c2sccc2n1
As to the kind of experiment: log2 fold change, soluble protein after heating vs DMSO (PISA); higher = thermal stabilisation; K562 cells, 10 uM, 30 min; active = over 0.2 and 3.5 SD of the protein, either way, in both replicates (recomputed). An outline of the steps:
(§1)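 Soluble protein was quantified by TMTpro 16plex LC-MS/MS after channel sums were equalised. It was obtained as the supernatant after 21,000xg for 90 min from pooled aliquots of K562 cells (2×10^6 cells/mL, 10 μM compound, 30 min) heated for 3 min across 48°C-58°C and extracted in PBS with 0.5% NP-40 at 4°C. Thermal stability values are relative to control samples and come from duplicates. They are given as log2 fold changes.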
On to HSPA8 (UniProt E9PK54), for which the log2 fold change was -0.011.

As to FUCA1 (UniProt P04066), the log2 fold change is -0.01.

Consider GCSH (UniProt P23434), for which the log2 fold change is 0.01.

With IFNGR1 (UniProt P15260), the log2 fold change was -0.015.

Turning to GSTM4 (UniProt Q03013), the log2 fold change is 0.088.

For GHDC (UniProt Q8N2G8), the log2 fold change was -0.001.

On to FUBP3 (UniProt Q96I24), for which the log2 fold change is 0.035.

As for GLCCI1 (UniProt Q86VQ1), the log2 fold change was -0.103.

As to FAT1 (UniProt Q14517), the log2 fold change was 0.

Take FECH isoform 2 (UniProt P22830): the log2 fold change is -0.04.

On to GSTT1 (UniProt P30711), for which the log2 fold change was -0.019.

In the case of HECTD1 (UniProt Q9ULT8), the log2 fold change was -0.141.

For the target FHOD1 (UniProt Q9Y613), the log2 fold change is -0.109.

Consider GLRX3 (UniProt O76003), for which the log2 fold change was -0.022.

For the target HDAC2 (UniProt Q92769), the log2 fold change is 0.009.

HMGCR isoform 3 (UniProt P04035): the log2 fold change was 0.015.

Consider HSPA8 (UniProt P11142), for which the log2 fold change is -0.001.

As to GLYR1 (UniProt Q49A26), the log2 fold change is 0.068.

For HNRNPK isoform 2 (UniProt P61978), the log2 fold change is -0.206.

As for HDAC7 isoform 5 (UniProt Q8WUI4), the log2 fold change is -0.378 (active).

FASTKD1 (UniProt Q53R41): the log2 fold change is 0.54 (active).

With GNL1 (UniProt P36915), the log2 fold change was 0.05.

In the case of GTF2E1 (UniProt P29083), the log2 fold change was -0.168.

Turning to GLA (UniProt P06280), the log2 fold change is -0.007.

As to FBXO42 (UniProt Q6P3S6), the log2 fold change was 0.028.

On to HRAS (UniProt P01112), for which the log2 fold change was 0.024.

As for IFT80 isoform 3 (UniProt Q9P2H3), the log2 fold change is -0.02.

As to HBA1 (UniProt P69905), the log2 fold change is 0.017.

In the case of HIKESHI (UniProt Q53FT3), the log2 fold change is 0.018.

For HADHB (UniProt P55084), the log2 fold change is -0.106.

For GOPC (UniProt Q9HD26), the log2 fold change was 0.05.

For HBQ1 (UniProt P09105), the log2 fold change was -0.004.

Regarding HNRNPH2 (UniProt P55795), the log2 fold change was -0.231.

As to GIGYF2 (UniProt Q6Y7W6), the log2 fold change is -0.105.

Compound in the next assay: Cc1nc(Nc2ncc(C(=O)Nc3c(C)cccc3Cl)s2)cc(N2CCN(CCO)CC2)n1 [dasatinib]
The assay is described as above. An outline of the steps:
as §1
Consider HSPA8 (UniProt E9PK54), for which the log2 fold change is 0.011.

For FUCA1 (UniProt P04066), the log2 fold change was -0.009.

For the target GCSH (UniProt P23434), the log2 fold change was 0.015.

Take IFNGR1 (UniProt P15260): the log2 fold change was 0.154.

In the case of GSTM4 (UniProt Q03013), the log2 fold change is 0.

For GHDC (UniProt Q8N2G8), the log2 fold change is 0.027.

On to FUBP3 (UniProt Q96I24), for which the log2 fold change was -0.024.

Consider GLCCI1 (UniProt Q86VQ1), for which the log2 fold change is -0.066.

With FAT1 (UniProt Q14517), the log2 fold change was 0.046.

As for FECH isoform 2 (UniProt P22830), the log2 fold change was 0.46.

Take GSTT1 (UniProt P30711): the log2 fold change is 0.143.

Regarding HECTD1 (UniProt Q9ULT8), the log2 fold change was -0.104.

For the target FHOD1 (UniProt Q9Y613), the log2 fold change was 0.044.

GLRX3 (UniProt O76003): the log2 fold change was -0.054.

Regarding HDAC2 (UniProt Q92769), the log2 fold change is 0.007.

As to HMGCR isoform 3 (UniProt P04035), the log2 fold change is -0.027.

As for HSPA8 (UniProt P11142), the log2 fold change was 0.03.

With GLYR1 (UniProt Q49A26), the log2 fold change is 0.067.

Consider HNRNPK isoform 2 (UniProt P61978), for which the log2 fold change is -0.072.

For HDAC7 isoform 5 (UniProt Q8WUI4), the log2 fold change was -0.134.

Turning to FASTKD1 (UniProt Q53R41), the log2 fold change is -0.168.

With GNL1 (UniProt P36915), the log2 fold change was -0.084.

Turning to GTF2E1 (UniProt P29083), the log2 fold change is -0.173.

With GLA (UniProt P06280), the log2 fold change is -0.039.

FBXO42 (UniProt Q6P3S6): the log2 fold change was -0.036.

Consider HRAS (UniProt P01112), for which the log2 fold change is 0.

As for IFT80 isoform 3 (UniProt Q9P2H3), the log2 fold change is -0.148.

Regarding HBA1 (UniProt P69905), the log2 fold change was 0.044.

HIKESHI (UniProt Q53FT3): the log2 fold change is 0.079.

With HADHB (UniProt P55084), the log2 fold change was -0.072.

As to GOPC (UniProt Q9HD26), the log2 fold change is -0.081.

Regarding HBQ1 (UniProt P09105), the log2 fold change was 0.102.

In the case of HNRNPH2 (UniProt P55795), the log2 fold change was -0.061.

Regarding GIGYF2 (UniProt Q6Y7W6), the log2 fold change was -0.22.

Compound in another assay: Cc1ncc(-c2ccnc(Nc3ccc(S(C)(=O)=O)cc3)n2)n1C(C)C
The assay is described as above. An outline of the steps:
as §1
Regarding HSPA8 (UniProt E9PK54), the log2 fold change was 0.072.

With FUCA1 (UniProt P04066), the log2 fold change was -0.014.

GCSH (UniProt P23434): the log2 fold change was -0.026.

Turning to IFNGR1 (UniProt P15260), the log2 fold change was -0.126.

For the target GSTM4 (UniProt Q03013), the log2 fold change is -0.018.

GHDC (UniProt Q8N2G8): the log2 fold change was -0.011.

In the case of FUBP3 (UniProt Q96I24), the log2 fold change is 0.167.

On to GLCCI1 (UniProt Q86VQ1), for which the log2 fold change was -0.094.

On to FAT1 (UniProt Q14517), for which the log2 fold change is -0.064.

For the target FECH isoform 2 (UniProt P22830), the log2 fold change was 0.134.

Regarding GSTT1 (UniProt P30711), the log2 fold change is -0.033.

For HECTD1 (UniProt Q9ULT8), the log2 fold change is -0.022.

Turning to FHOD1 (UniProt Q9Y613), the log2 fold change is -0.043.

Turning to GLRX3 (UniProt O76003), the log2 fold change was 0.015.

In the case of HDAC2 (UniProt Q92769), the log2 fold change was -0.002.

For the target HMGCR isoform 3 (UniProt P04035), the log2 fold change is -0.087.

As to HSPA8 (UniProt P11142), the log2 fold change was -0.003.

For the target GLYR1 (UniProt Q49A26), the log2 fold change is -0.004.

Consider HNRNPK isoform 2 (UniProt P61978), for which the log2 fold change is -0.136.

With HDAC7 isoform 5 (UniProt Q8WUI4), the log2 fold change is -0.161.

In the case of FASTKD1 (UniProt Q53R41), the log2 fold change is -0.053.

In the case of GNL1 (UniProt P36915), the log2 fold change was 0.054.

As for GTF2E1 (UniProt P29083), the log2 fold change was -0.032.

Consider GLA (UniProt P06280), for which the log2 fold change was -0.04.

In the case of FBXO42 (UniProt Q6P3S6), the log2 fold change is -0.026.

With HRAS (UniProt P01112), the log2 fold change is 0.003.

Take IFT80 isoform 3 (UniProt Q9P2H3): the log2 fold change was 0.114.

Regarding HBA1 (UniProt P69905), the log2 fold change is 0.01.

Regarding HIKESHI (UniProt Q53FT3), the log2 fold change was 0.009.

For HADHB (UniProt P55084), the log2 fold change was 0.032.

Regarding GOPC (UniProt Q9HD26), the log2 fold change was 0.021.

For HBQ1 (UniProt P09105), the log2 fold change is -0.043.

For the target HNRNPH2 (UniProt P55795), the log2 fold change was -0.103.

Regarding GIGYF2 (UniProt Q6Y7W6), the log2 fold change was -0.023.
